± gives the standard deviation of the averaged measurements.
Assays:
DLD1 [1] = assay: cell viability (CellTiter-Glo) relative to plate median (fraction of plate median); higher = more viable cells; conditions: 10 µM, treatment time 24 h
Outline: (§1)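 Kinase inhibitor library compounds were added at a final 10 µM for 24 h to colorectal cancer cells in 384-well plates, 24 h after seeding. The cells stably expressed lentiviral TCF/Wnt firefly luciferase reporters. Firefly luciferase and CellTiterGlo luminescence came from parallel plates, and each well was normalised to its plate median (webcellHTS2, additive, untransformed), averaged over two independent replicates.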

HCT116 [2] = assay: as above; conditions: 10 µM; treatment time 24 h; reporter: TCF4/Wnt
Outline: as §1

SW480 [3] = assay: as above; conditions: 10 µM; treatment time 24 h; reporter: 7TFP
Outline: as §1

DLD1 [4] = assay: TCF/Wnt firefly luciferase reporter signal relative to plate median (fraction of plate median); higher = higher Wnt reporter signal; conditions: 10 µM, treatment time 24 h
Outline: as §1

HCT116 [5] = assay: as above; conditions: 10 µM; treatment time 24 h; reporter: TCF4/Wnt
Outline: as §1

SW480 [6] = assay: as above; conditions: 10 µM; treatment time 24 h; reporter: 7TFP
Outline: as §1

CCc1cnn2c(NCc3ccc[n+]([O-])c3)cc(N3CCCC[C@H]3CCO)nc12
cell viability (DLD1 [1]; reporter: 7TFP): 0.985 ± 0.13 | cell viability (DLD1 [1]; reporter: TCF4/Wnt): 1.06 ± 0.021 | cell viability (HCT116 [2]): 0.809 ± 0.27 | cell viability (SW480 [3]): 1.34 ± 0.042 | TCF/Wnt firefly luciferase reporter signal (DLD1 [4]; reporter: 7TFP): 0.462 ± 0.029 | TCF/Wnt firefly luciferase reporter signal (DLD1 [4]; reporter: TCF4/Wnt): 0.304 ± 0.03 | TCF/Wnt firefly luciferase reporter signal (HCT116 [5]): 0.128 ± 0.063 | TCF/Wnt firefly luciferase reporter signal (SW480 [6]): 0.61 ± 0.33

CCN1CCN(c2ccc(Nc3cc(N(C)C(=O)Nc4c(Cl)c(OC)cc(OC)c4Cl)ncn3)cc2)CC1
cell viability (DLD1 [1]; reporter: 7TFP): 1.36 ± 0.18 | cell viability (DLD1 [1]; reporter: TCF4/Wnt): 1.06 ± 0.071 | cell viability (HCT116 [2]): 1.16 ± 0.092 | cell viability (SW480 [3]): 0.921 ± 0.033 | TCF/Wnt firefly luciferase reporter signal (DLD1 [4]; reporter: 7TFP): 1.24 ± 0.11 | TCF/Wnt firefly luciferase reporter signal (DLD1 [4]; reporter: TCF4/Wnt): 1.06 ± 0.51 | TCF/Wnt firefly luciferase reporter signal (HCT116 [5]): 0.852 ± 0.15 | TCF/Wnt firefly luciferase reporter signal (SW480 [6]): 0.921 ± 0.12

N#CC[C@H](C1CCCC1)n1cc(-c2ncnc3[nH]ccc23)cn1
cell viability (DLD1 [1]; reporter: 7TFP): 1.115 ± 0.0071 | cell viability (DLD1 [1]; reporter: TCF4/Wnt): 1.13 ± 0.057 | cell viability (HCT116 [2]): 1.09 | cell viability (SW480 [3]): 0.9755 ± 0.0021 | TCF/Wnt firefly luciferase reporter signal (DLD1 [4]; reporter: 7TFP): 1.05 ± 0.15 | TCF/Wnt firefly luciferase reporter signal (DLD1 [4]; reporter: TCF4/Wnt): 1.025 ± 0.0071 | TCF/Wnt firefly luciferase reporter signal (HCT116 [5]): 1.13 ± 0.042 | TCF/Wnt firefly luciferase reporter signal (SW480 [6]): 1.09 ± 0.042

CC(C)NC[C@@H](C(=O)N1CCN(c2ncnc3c2[C@H](C)C[C@H]3O)CC1)c1ccc(Cl)cc1
cell viability (DLD1 [1]; reporter: 7TFP): 0.947 ± 0.031 | cell viability (DLD1 [1]; reporter: TCF4/Wnt): 1.1 ± 0.021 | cell viability (HCT116 [2]): 0.917 ± 0.0092 | cell viability (SW480 [3]): 1.04 ± 0.042 | TCF/Wnt firefly luciferase reporter signal (DLD1 [4]; reporter: 7TFP): 0.922 ± 0.029 | TCF/Wnt firefly luciferase reporter signal (DLD1 [4]; reporter: TCF4/Wnt): 0.951 ± 0.31 | TCF/Wnt firefly luciferase reporter signal (HCT116 [5]): 1.08 ± 0.27 | TCF/Wnt firefly luciferase reporter signal (SW480 [6]): 0.999 ± 0.016

COc1cc(Nc2c(C#N)cnc3cc(OCCCN4CCN(C)CC4)c(OC)cc23)c(Cl)cc1Cl [Bosutinib (SKI-606)]
cell viability (DLD1 [1]; reporter: 7TFP): 0.869 ± 0.034 | cell viability (DLD1 [1]; reporter: TCF4/Wnt): 0.9025 ± 0.0021 | cell viability (HCT116 [2]): 0.864 ± 0.016 | cell viability (SW480 [3]): 0.995 ± 0.035 | TCF/Wnt firefly luciferase reporter signal (DLD1 [4]; reporter: 7TFP): 0.4675 ± 0.0035 | TCF/Wnt firefly luciferase reporter signal (DLD1 [4]; reporter: TCF4/Wnt): 0.534 ± 0.021 | TCF/Wnt firefly luciferase reporter signal (HCT116 [5]): 0.242 ± 0.22 | TCF/Wnt firefly luciferase reporter signal (SW480 [6]): 0.648 ± 0.23

C[C@@H]1COC(Nc2ccc3ncnc(Nc4ccc(OCc5nccs5)c(Cl)c4)c3c2)=N1
cell viability (DLD1 [1]; reporter: 7TFP): 0.932 ± 0.12 | cell viability (DLD1 [1]; reporter: TCF4/Wnt): 0.973 ± 0.028 | cell viability (HCT116 [2]): 1.055 ± 0.0071 | cell viability (SW480 [3]): 0.988 ± 0.031 | TCF/Wnt firefly luciferase reporter signal (DLD1 [4]; reporter: 7TFP): 1.14 ± 0.18 | TCF/Wnt firefly luciferase reporter signal (DLD1 [4]; reporter: TCF4/Wnt): 1.51 ± 0.45 | TCF/Wnt firefly luciferase reporter signal (HCT116 [5]): 1.52 ± 0.042 | TCF/Wnt firefly luciferase reporter signal (SW480 [6]): 1.22 ± 0.25

COc1cc2ncnc(Nc3ccc(F)c(Cl)c3)c2cc1OCCCN1CCOCC1 [Gefitinib (Iressa)]
cell viability (DLD1 [1]; reporter: 7TFP): 0.913 ± 0.069 | cell viability (DLD1 [1]; reporter: TCF4/Wnt): 0.968 ± 0.021 | cell viability (HCT116 [2]): 0.961 ± 0.052 | cell viability (SW480 [3]): 0.917 ± 0.03 | TCF/Wnt firefly luciferase reporter signal (DLD1 [4]; reporter: 7TFP): 1.005 ± 0.0071 | TCF/Wnt firefly luciferase reporter signal (DLD1 [4]; reporter: TCF4/Wnt): 0.812 ± 0.18 | TCF/Wnt firefly luciferase reporter signal (HCT116 [5]): 0.76 ± 0.24 | TCF/Wnt firefly luciferase reporter signal (SW480 [6]): 1.02 ± 0.039

COc1cc2ncnc(Nc3cccc(Br)c3)c2cc1OC
cell viability (DLD1 [1]; reporter: 7TFP): 1.15 ± 0.15 | cell viability (DLD1 [1]; reporter: TCF4/Wnt): 1.07 ± 0.064 | cell viability (HCT116 [2]): 1.06 ± 0.086 | cell viability (SW480 [3]): 1.03 ± 0.071 | TCF/Wnt firefly luciferase reporter signal (DLD1 [4]; reporter: 7TFP): 0.631 ± 0.37 | TCF/Wnt firefly luciferase reporter signal (DLD1 [4]; reporter: TCF4/Wnt): 0.58 ± 0.13 | TCF/Wnt firefly luciferase reporter signal (HCT116 [5]): 0.911 ± 0.11 | TCF/Wnt firefly luciferase reporter signal (SW480 [6]): 0.838 ± 0.09

COc1cc2c(Oc3ccc(NC(=O)C4(C(=O)Nc5ccc(F)cc5)CC4)cc3F)ccnc2cc1OCCCN1CCOCC1
cell viability (DLD1 [1]; reporter: 7TFP): 0.845 ± 0.044 | cell viability (DLD1 [1]; reporter: TCF4/Wnt): 0.875 ± 0.042 | cell viability (HCT116 [2]): 0.845 ± 0.12 | cell viability (SW480 [3]): 1.03 ± 0.13 | TCF/Wnt firefly luciferase reporter signal (DLD1 [4]; reporter: 7TFP): 0.794 ± 0.15 | TCF/Wnt firefly luciferase reporter signal (DLD1 [4]; reporter: TCF4/Wnt): 0.568 ± 0.054 | TCF/Wnt firefly luciferase reporter signal (HCT116 [5]): 1.2 ± 0.28 | TCF/Wnt firefly luciferase reporter signal (SW480 [6]): 0.838 ± 0.4

C[C@@H](Oc1cc(-c2cnn(C3CCNCC3)c2)cnc1N)c1c(Cl)ccc(F)c1Cl
cell viability (DLD1 [1]; reporter: 7TFP): 0.882 ± 0.067 | cell viability (DLD1 [1]; reporter: TCF4/Wnt): 1.04 ± 0.042 | cell viability (HCT116 [2]): 0.674 ± 0.1 | cell viability (SW480 [3]): 0.996 ± 0.048 | TCF/Wnt firefly luciferase reporter signal (DLD1 [4]; reporter: 7TFP): 0.833 ± 0.16 | TCF/Wnt firefly luciferase reporter signal (DLD1 [4]; reporter: TCF4/Wnt): 0.831 ± 0.077 | TCF/Wnt firefly luciferase reporter signal (HCT116 [5]): 0.978 ± 0.29 | TCF/Wnt firefly luciferase reporter signal (SW480 [6]): 0.682 ± 0.15

Oc1ccc(-c2nc(-c3ccc(F)cc3)c(-c3ccncc3)[nH]2)cc1
cell viability (DLD1 [1]; reporter: 7TFP): 1.08 ± 0.064 | cell viability (DLD1 [1]; reporter: TCF4/Wnt): 1.04 ± 0.014 | cell viability (HCT116 [2]): 1.14 ± 0.021 | cell viability (SW480 [3]): 0.916 ± 0.013 | TCF/Wnt firefly luciferase reporter signal (DLD1 [4]; reporter: 7TFP): 0.747 ± 0.27 | TCF/Wnt firefly luciferase reporter signal (DLD1 [4]; reporter: TCF4/Wnt): 0.85 ± 0.04 | TCF/Wnt firefly luciferase reporter signal (HCT116 [5]): 1.05 ± 0.035 | TCF/Wnt firefly luciferase reporter signal (SW480 [6]): 0.792 ± 0.15

Reference: the supplement of paper PMC6522484
